Data: PubChem BioAssay (NCATS)
Several values for one entry are separate records, joined by “and”; a condition that tells them apart may be missing. Equal entries are not always repeated. Records with an inconclusive call do not appear. Activity calls are given as the source filed them. Unless noted, calls come from the whole dose curve; as a rule, active = well fitted curve in either direction with a large enough effect (not every such curve was filed as active); inconclusive = small, poorly fitted or top-dose-only effect, or another doubt; inactive = flat fitted curve, though single readings scatter.

What was measured:
[1] = AP1 Signaling Pathway (AID 357); conditions: ME-180 AP-1-bla reporter, EGF-induced, beta-lactamase ratio, 5 h; note: % is set by controls: 0 for no effect and ±100 for the full control effect
How it was run: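 ME-180 cells with beta-lactamase reporter under AP-1 response element, stimulated with EC50 EGF; compounds tested in titration series, 5 h at 37 °C. CCF4 substrate added 2.5 h at room temperature; 460/530 nm emission ratio gave %activity and AC50.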

[2] = target: Cytochrome P450 1A2 (Homo sapiens) (UniProt P05177); test: p450-cyp1a2 (AID 410; calls by dose curve; note: potency is the fitted concentration of half-maximal effect;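 for activity change, negative = inhibition: -100% = full effect of reference inhibitor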); conditions: recombinant CYP1A2, luciferin-ME demethylation, luminescence; series mostly up to 57 µM
How it was run: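 Inhibition was calculated relative to 57 uM furafylline (full inhibition). The reaction used human CYP1A2 at 20nM with Luciferin-ME at its Km, 100uM, driven by an NADPH-regenerating system for 60 min at room temperature.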

[3] = Stat Signaling Pathway (AID 446); conditions: ME-180 SIE beta-lactamase reporter, IL-6 stimulated, 5 h;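 note: ME-180 cervical cancer cells given 40 pM IL-6 alongside compound; SIE-controlled beta-lactamase reporter measured as 460/530 nm FRET emission ratio; % is set by controls: 0 for no effect and ±100 for the full control effect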
How it was run: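 Reporter line: ME-180 cervical carcinoma, SIE-beta-lactamase. Treatment: compound with 40 pM IL-6, 5 hrs, 37 C, in low-serum OPTI-MEM with 10 mM HEPES pH 7.3. Detection: 460/530 nm fluorescence.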

[4] = target: Glucocorticoid receptor (Homo sapiens) (UniProt P04150); test: GR-GFP Redistribution (AID 450;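 active = compounds whose dose series gives a full or clear partial fitted curve of increased nuclear translocation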; note: potency is the fitted concentration of half-maximal effect); conditions: U2OS GR-GFP nuclear translocation, laser cytometry, 2 h
[5] = target: Glucocorticoid receptor (Homo sapiens) (UniProt P04150); test: GR-EFC Redistribution (AID 451; calls by dose curve; note: potency is the fitted concentration of half-maximal effect); conditions: CHO-K1 GR-EFC translocation, beta-gal luminescence, 2 h
How it was run: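 CHO-K1 cells stably expressing nuclear-localized β-gal enzyme acceptor and GR fused C-terminally to the enzyme donor fragment; ligand-driven nuclear translocation restores β-gal by complementation. Compounds titrated up to 46 uM final, 2 h at 37 °C; luminescence read.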

[6] = target: Mitogen-activated protein kinase 10 (Mus musculus) (UniProt Q61831); test: JNK3 AlphaScreen Assay (AID 530); conditions: JNK3 lysate, c-Jun phosphorylation; series mostly up to 57.1 µM;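 note: kinase came from lysate of stimulated human HepG2 cells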; note: potency is the fitted concentration of half-maximal effect;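 for activity change, negative = inhibition: signal reports phosphorylation of biotinylated GST-cJun 1-79 at Ser73 with 10 µM ATP; % is set by controls: 0 for no effect and ±100 for the full control effect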
How it was run: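 JNK3 came from HepG2 lysates pre-activated with IL-1beta and TNF-alpha and phosphorylated biotinylated GST-cJun (1-79) at 10 uM ATP, pH 7.6, room temperature. Compounds were titrated. AlphaScreen signal used anti-phospho-cJun (Ser73) antibody.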

[7] = NFAT Signaling Pathway (AID 444); conditions: Jurkat NFAT-bla M1, carbachol, beta-lactamase ratio, 5 h;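 note: carbachol stimulus at about its EC50 of 1 µM final; % is set by controls: 0 for no effect and ±100 for the full control effect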
How it was run: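 Jurkat cells carrying an NFAT-driven β-lactamase reporter and co-transfected muscarinic M1 receptor were treated with compound plus carbachol (1 uM final, an EC50 level) for 5 h at 37 °C. CCF4 loading followed for 1 h at RT; 460/530 nm ratio gave %activity.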

[8] = Cell Viability - BJ (AID 421; calls by dose curve;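 note: potency is the fitted concentration of half-maximal effect; cells exposed to compound for 40 hours at 37 °C before readout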); conditions: BJ fibroblast viability, qHTS
How it was run: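 Cytotoxicity as drop in intracellular ATP (CellTiter-Glo, 20 min RT) after 40 hr compound exposure of BJ fibroblasts at 37 °C. Titrations scaled between DMSO and 100 uM tamoxifen, Hill-fitted for AC50.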

[9] = Cell Viability - Jurkat (AID 426;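 active = dose-dependent loss of cell ATP signal giving a full or clear fitted curve, ranked by lower potency value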;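 note: potency is the fitted concentration of half-maximal effect; cells exposed to compound for 40 hours at 37 °C before ATP read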); conditions: qHTS
How it was run: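 Seed 5000 Jurkat E6-1 cells/well; add compound; incubate 40 hr at 37 °C; add CellTiter-Glo; wait 20 min at room temperature; read luminescence. Fit concentration-response with Hill equation for AC50.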

[10] = Cell Viability - Hek293 (AID 427;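 active = compounds whose dose-response curve shows a full or clear partial loss of cell viability, called from curve shape rather than a numeric limit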;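 note: potency is the fitted concentration of half-maximal effect; cells exposed to compound for 40 hours at 37 °C before reading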); conditions: qHTS
How it was run: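 Luminescent ATP content (CellTiter-Glo, 20 min at room temperature) was measured after a 40 hr, 37 °C compound exposure of HEK293 cells. AC50 values came from Hill-equation fits of qHTS concentration-response data normalized to DMSO and 100 uM tamoxifen.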

[11] = Cell Viability - HepG2 (AID 433; calls by dose curve;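 note: potency is the fitted concentration of half-maximal effect; potency for ATP loss meaning cytotoxicity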); conditions: qHTS
How it was run: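 Cytotoxicity is scored as loss of intracellular ATP in HepG2 cells exposed to compounds for 40 h. Concentration-response curves, normalized to DMSO and 100 uM tamoxifen, give AC50 values.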

[12] = Cell Viability - MRC5 (AID 434; calls by dose curve;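 note: potency is the fitted concentration of half-maximal effect; cells exposed to compound for 40 hours at 37 °C; potency reflects cytotoxicity seen as loss of intracellular ATP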); conditions: MRC5 lung fibroblast viability, qHTS
How it was run: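 MRC5 normal human lung fibroblasts (1500/well) were treated with compounds for 40 hr at 37 °C in complete medium, and viable cells were measured as intracellular ATP by CellTiter-Glo luminescence. AC50 came from Hill fits, normalized to DMSO and 100 uM tamoxifen.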

[13] = Cell Viability - SK-N-SH (AID 435; calls by dose curve;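 note: potency is the fitted concentration of half-maximal effect; compound exposure lasted 40 h at 37 °C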); conditions: SK-N-SH neuroblastoma cell viability qHTS
How it was run: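 Cells seeded at 1500 per well and incubated 5 hr at 37 °C. Compound added, then 40 hr at 37 °C. CellTiter-Glo added, 20 min at room temperature, luminescence read.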

[14] = Cell Viability - N2a (AID 540; active = well fitted curve in the direction sought with a large enough effect; an effect the other way counts as inactive or inconclusive;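 note: cells exposed to compound for 40 h at 37 °C; plate controls were DMSO alone for no effect and tamoxifen control for full effect; nearly all actives have a fitted effect of over 45% in size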); conditions: N2a mouse neuroblastoma cell viability; series mostly up to 92.2 µM
How it was run: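 First, 1500 N2a cells per well incubate 5 hr at 37 °C; next, compounds are added and incubated 40 hr at 37 °C; finally CellTiter-Glo is added and luminescence read after 20 min, with AC50 derived by Hill modeling.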

[15] = Cell Viability - NIH 3T3 (AID 541; active = well fitted curve in the direction sought with a large enough effect; an effect the other way counts as inactive or inconclusive;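 note: plate controls were DMSO alone for no effect and tamoxifen positive control for full effect; nearly all actives have a fitted effect of over 25% in size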); conditions: NIH 3T3 cell viability, qHTS; series mostly up to 92.2 µM
How it was run: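 AC50 values reflect concentration-dependent loss of intracellular ATP in NIH 3T3 cells after 40 hr treatment in complete culture medium, quantified by luciferase-based luminescence.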

[16] = Cell Viability - HUV-EC-C (AID 542; active = well fitted curve in the direction sought with a large enough effect; an effect the other way counts as inactive or inconclusive; note: % is set by controls: 0 for no effect and ±100 for the full control effect; nearly all actives have a fitted effect of over 35% in size); conditions: HUV-EC-C endothelial cell viability, qHTS; series mostly up to 92.2 µM
How it was run: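 Decrease in cellular ATP, quantified by luciferase luminescence, reflects toxicity in normal human vascular endothelial HUV-EC-C cells given compound for 40 hr in complete culture medium. Values are AC50s from concentration-response curves.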

[17] = Cell Viability - H-4-II-E (AID 543; active = well fitted curve in the direction sought with a large enough effect; an effect the other way counts as inactive or inconclusive; note: % is set by controls: 0 for no effect and ±100 for the full control effect; nearly all actives have a fitted effect of over 35% in size); conditions: H-4-II-E rat hepatoma viability; series mostly up to 92.2 µM
How it was run: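 Here, cytotoxicity is measured in the rat hepatoma line H-4-II-E as loss of intracellular ATP after 40 hr compound treatment, detected by luciferase luminescence.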

[18] = Cell Viability - SH-SY5Y (AID 544; active = well fitted curve in the direction sought with a large enough effect; an effect the other way counts as inactive or inconclusive;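 note: 0% = DMSO alone and -100% = 100 µM tamoxifen; nearly all actives have a fitted effect of over 55% in size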); conditions: SH-SY5Y neuroblastoma cell viability; series mostly up to 92.2 µM
How it was run: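 Cytotoxicity is scored as a concentration-dependent fall in intracellular ATP in human SH-SY5Y cells treated 40 hr in complete culture medium. Potency is expressed as AC50 from a Hill equation fit.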

[19] = Cell Viability - Renal Proximal Tubule (AID 545; active = well fitted curve in the direction sought with a large enough effect; an effect the other way counts as inactive or inconclusive;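 note: 0% = DMSO only and -100% = 100 µM tamoxifen; nearly all actives have a fitted effect of over 40% in size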); conditions: renal proximal tubule cells viability, primary cells of rat origin; series mostly up to 91.7 µM
How it was run: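 Cytotoxicity is scored as a concentration-dependent drop in cellular ATP in primary rat renal proximal tubule cells exposed for 40 hr. AC50 derives from Hill modelling.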

[20] = Cell Viability - Mesenchymal (AID 546; active = well fitted curve in the direction sought with a large enough effect; an effect the other way counts as inactive or inconclusive;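 note: cells exposed to compound for 40 hours before reading; 0% = DMSO only and -100% = 100 µM tamoxifen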); conditions: mesenchymal cells viability, qHTS; series mostly up to 91.7 µM
How it was run: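 Normal human renal glomerulus-derived kidney mesenchymal cells, 1000 per well in complete medium, were treated with compounds for 40 hr at 37 °C. Viability was read as intracellular ATP by CellTiter-Glo luminescence; AC50 values came from Hill-equation fits of qHTS concentration-response data.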

Cytochrome P450 1A2 (Homo sapiens), sequence (P05177 whole entry, looked up): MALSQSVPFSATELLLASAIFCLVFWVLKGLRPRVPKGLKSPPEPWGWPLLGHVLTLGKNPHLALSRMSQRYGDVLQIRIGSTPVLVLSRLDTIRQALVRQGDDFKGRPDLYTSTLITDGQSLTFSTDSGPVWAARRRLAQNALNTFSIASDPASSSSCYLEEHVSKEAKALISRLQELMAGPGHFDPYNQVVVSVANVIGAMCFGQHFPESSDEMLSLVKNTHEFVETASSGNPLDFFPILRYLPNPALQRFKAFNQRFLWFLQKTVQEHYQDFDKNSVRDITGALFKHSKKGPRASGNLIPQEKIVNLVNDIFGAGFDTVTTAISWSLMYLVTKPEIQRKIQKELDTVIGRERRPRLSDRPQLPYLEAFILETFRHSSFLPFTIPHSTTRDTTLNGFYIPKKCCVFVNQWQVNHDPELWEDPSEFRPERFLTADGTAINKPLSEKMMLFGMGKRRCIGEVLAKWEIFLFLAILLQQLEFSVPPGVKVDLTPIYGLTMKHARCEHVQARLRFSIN
Glucocorticoid receptor (Homo sapiens), sequence (P04150 whole entry, looked up, the tested form may be a part): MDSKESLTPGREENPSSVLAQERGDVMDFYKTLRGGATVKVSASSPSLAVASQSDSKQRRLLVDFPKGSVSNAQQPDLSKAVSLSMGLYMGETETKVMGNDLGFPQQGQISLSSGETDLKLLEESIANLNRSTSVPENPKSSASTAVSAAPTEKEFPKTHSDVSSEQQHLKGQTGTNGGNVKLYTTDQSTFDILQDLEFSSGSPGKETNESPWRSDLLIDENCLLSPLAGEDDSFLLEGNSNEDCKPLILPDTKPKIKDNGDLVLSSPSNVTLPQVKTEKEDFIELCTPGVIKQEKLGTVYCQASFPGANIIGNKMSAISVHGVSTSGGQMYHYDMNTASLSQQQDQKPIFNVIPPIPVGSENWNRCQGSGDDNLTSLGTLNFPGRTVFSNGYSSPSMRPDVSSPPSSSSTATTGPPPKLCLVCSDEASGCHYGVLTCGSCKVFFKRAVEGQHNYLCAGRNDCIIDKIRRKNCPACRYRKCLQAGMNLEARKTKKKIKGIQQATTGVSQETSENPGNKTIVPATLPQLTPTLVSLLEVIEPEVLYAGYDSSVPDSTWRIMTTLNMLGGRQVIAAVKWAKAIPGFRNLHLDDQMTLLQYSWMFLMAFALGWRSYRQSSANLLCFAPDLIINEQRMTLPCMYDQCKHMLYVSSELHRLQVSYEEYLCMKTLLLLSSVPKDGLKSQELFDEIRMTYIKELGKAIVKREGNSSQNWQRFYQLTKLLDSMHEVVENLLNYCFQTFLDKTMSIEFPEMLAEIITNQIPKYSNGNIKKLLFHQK

CC(C)[C@H](CO)Nc1nc(Nc2cccc(Cl)c2)c2ncn(C(C)C)c2n1
inactive: Potency [4] > 46 µM | Potency [5] > 46 µM | Potency [6]
active: activity change, negative = inhibition ([1]; at 38 µM (top of the series)) -111% | Potency [2] 2 µM and 316 nM | activity, negative = inhibition ([3]; at 38 µM (top of the series)) -81.5%

COc1cc2ncnc(Nc3cccc(Br)c3)c2cc1OC
inactive: Potency [4] > 46 µM | Potency [5] > 46 µM

CCN1CCN(C(=O)N[C@H](C(=O)N[C@@H]2C(=O)N3C(C(=O)O)=C(CSc4nnnn4C)CS[C@@H]23)c2ccc(O)cc2)C(=O)C1=O
inactive: activity change, negative = inhibition ([1]; at 17.2 µM (top of the series)) 6.77% | Potency [2] | activity change, negative = inhibition ([7]; at 17.2 µM (top of the series)) 3.22% | activity, negative = inhibition ([3]; at 17.2 µM (top of the series)) 8% | Potency [6]

CCOC(=O)C1=C(C)NC(=S)NC1c1cccc(O)c1 (stereo not drawn)
active: Potency [2] 39.8 µM
inactive: Potency [4] > 46 µM | Potency [5] > 46 µM | Potency [6]

COc1cc2c(cc1O)CCC1C2CC[C@@]2(C)C1CC[C@@H]2O (stereo partly drawn)
inactive: Potency [4] > 46 µM | Potency [5] > 46 µM

c1coc(CNc2ncnc3nc[nH]c23)c1
inactive: activity change, negative = inhibition ([1]; at 17.2 µM (top of the series)) 2.59% | activity change, negative = inhibition ([7]; at 17.2 µM (top of the series)) 1.53% | activity, negative = inhibition ([3]; at 17.2 µM (top of the series)) -16.6% | Potency [4] > 20.6 µM and > 46 µM | Potency [5] > 20.6 µM and > 46 µM | Potency [6]

COc1cc2c(cc1OC)[C@@H]1C(=O)c3ccc4c(c3O[C@@H]1CO2)C=CC(C)(C)O4
inactive: Potency [4] > 46 µM | Potency [5] > 46 µM
active: Potency [2] 15.8 µM

Cc1cc(O)c2c(c1)C(=O)c1cccc(O)c1C2=O
inactive: Potency [8] > 92 µM | Potency [9] > 92 µM | Potency [10] > 92 µM | Potency [11] > 92 µM | Potency [12] > 92 µM | Potency [13] > 92 µM | Potency [6] | outcome [14] | outcome [15] | outcome [16] | outcome [17] | outcome [18] | outcome [19] | outcome [20]

CN(N=O)C(=O)N[C@H]1C(O)OC(CO)[C@@H](O)[C@H]1O (stereo partly drawn)
inactive: Potency [2] | Potency [4] > 46 µM | Potency [5] > 46 µM | Potency [6]

O=c1c(O)c(-c2ccc(O)c(O)c2)oc2cc(O)ccc12
active: Potency [2] 1.58 µM and 2.51 µM | Potency [6] 12.6 µM
inactive: Potency [4] > 46 µM | Potency [5] > 46 µM

COc1ccc2c(c1OC)C(=O)OC2[C@H]1c2c(cc3c(c2OC)OCO3)CCN1C (stereo partly drawn)
inactive: activity change, negative = inhibition ([1]; at 17.2 µM (top of the series)) -2.27% | activity change, negative = inhibition ([1]; at 38 µM (top of the series)) -1.8% | Potency [2] | activity change, negative = inhibition ([7]; at 17.2 µM (top of the series)) -11.3% | activity change, negative = inhibition ([7]; at 38 µM (top of the series)) -9.62% | activity, negative = inhibition ([3]; at 17.2 µM (top of the series)) 4.57% | activity, negative = inhibition ([3]; at 38 µM (top of the series)) 2.78% | Potency [4] > 46 µM and > 20.6 µM | Potency [5] > 46 µM and > 20.6 µM | Potency [6]

Nc1nc2c(c(=O)[nH]1)N(C=O)[C@H](CNc1ccc(C(=O)N[C@@H](CCC(=O)O)C(=O)O)cc1)CN2
inactive: activity change, negative = inhibition ([1]; at 17.2 µM (top of the series)) -9.84% | Potency [2] | activity change, negative = inhibition ([7]; at 17.2 µM (top of the series)) 4.7% | activity, negative = inhibition ([3]; at 17.2 µM (top of the series)) 7.59% | Potency [4] > 20.6 µM | Potency [5] > 20.6 µM | Potency [6]

CN(C)CC[C@H](c1ccc(Cl)cc1)c1ccccn1
inactive: activity change, negative = inhibition ([1]; at 17.2 µM (top of the series)) 15.5% | activity change, negative = inhibition ([1]; at 38 µM (top of the series)) 10.2% and 11.2% | Potency [2] | activity, negative = inhibition ([3]; at 17.2 µM (top of the series)) 1.79% | activity, negative = inhibition ([3]; at 38 µM (top of the series)) 2.96% | Potency [4] > 46 µM and > 20.6 µM | Potency [5] > 46 µM and > 20.6 µM | Potency [6]

CN1[C@H]2CC(OC(=O)[C@@H](CO)c3ccccc3)C[C@H]1[C@H]1O[C@H]12 (stereo partly drawn)
inactive: activity change, negative = inhibition ([1]; at 17.2 µM (top of the series)) 19.5% | activity, negative = inhibition ([3]; at 17.2 µM (top of the series)) -3.14%
active: activity change, negative = inhibition ([7]; at 17.2 µM (top of the series)) -45.8%

CC(Oc1ccc(O)cc1)(P(=O)(O)O)P(=O)(O)O
inactive: Potency [2] | Potency [4] > 46 µM | Potency [5] > 46 µM

COc1ccc([C@@H]2CNC(=O)C2)cc1OC1CCCC1
inactive: activity change, negative = inhibition ([1]; at 17.2 µM (top of the series)) -7.88% | activity change, negative = inhibition ([1]; at 38 µM (top of the series)) -7.79% | activity change, negative = inhibition ([7]; at 17.2 µM (top of the series)) 2.36% | activity change, negative = inhibition ([7]; at 38 µM (top of the series)) 11.5% | activity, negative = inhibition ([3]; at 17.2 µM (top of the series)) -9.88% | activity, negative = inhibition ([3]; at 38 µM (top of the series)) -0.129% | Potency [4] > 46 µM and > 20.6 µM | Potency [5] > 46 µM and > 20.6 µM | Potency [6]

O=C(O)C=Cc1ccc(Cn2ccnc2)cc1
inactive: Potency [4] > 46 µM | Potency [5] > 46 µM | Potency [6]
